The sequences below were run against NKX3-2 (Homo sapiens, UniProt P78367 192-278) (assay: PBM; 200 nM protein, PBS). Conditions: dsDNA, one strand shown.
NKX3-2, sequence (P78367 192-278): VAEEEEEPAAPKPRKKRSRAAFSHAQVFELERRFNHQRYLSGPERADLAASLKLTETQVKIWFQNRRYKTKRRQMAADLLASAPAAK
In the case of GGCGCGCA, the binding signal is reported as 10.6 upbm affinity estimate (log intensity, higher = more binding, comparable within an allelic series). For ATATGAGG, the binding signal was 11.6 upbm affinity estimate (log intensity, higher = more binding, comparable within an allelic series). For CGGTTACC, the binding signal was 10.5 upbm affinity estimate (log intensity, higher = more binding, comparable within an allelic series). In the case of GAGTACAC, the binding signal is reported as 12.2 upbm affinity estimate (log intensity, higher = more binding, comparable within an allelic series). With ACCACTTC the binding signal was 12.8 upbm affinity estimate (log intensity, higher = more binding, comparable within an allelic series).
